Experimental data from PubChem BioAssay (Tox21).
Inconclusive results are not listed. Where a call stands in place of a potency, no number is given. Calls of active or inactive are those of the source. Unless noted, calls follow the shape of the dose curve; as a rule, active = well fitted curve in the direction sought with a large enough effect in the repeat runs; inconclusive = weak or mixed curves; inactive = no such curve, though single readings can be large; an effect the other way counts as inactive or inconclusive.

Legend:
[1] = qHTS assay to identify small molecule agonists of the peroxisome proliferator-activated receptor delta (PPARd) signaling pathway - cell viability counter screen (AID 743211); also: nearly all actives have a fitted effect of over 55% in size; also: potency is read from the fitted curve at half-maximal effect
Method in brief: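 HEK293H PPARd-bla, 3000 cells/well; 5 h preincubation 37C/5% CO2; cpd in DMSO, 17 h 37C; B/G FRET substrate 2 h RT; CellTiter-Glo 30 min RT, luminescence.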

[2] = qHTS assay to identify small molecule antagonists of the peroxisome proliferator-activated receptor delta (PPARd) signaling pathway - cell viability counter screen (AID 743213); also: nearly all actives have a fitted effect of over 50% in size
Method in brief: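 Viability counter-screen, qHTS format: PPARd-bla HEK293H, L165041 300 nM final, 17 h compound exposure at 37 C, CellTiter-Glo luminescence after 30 min RT.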

[3] = qHTS assay to identify small molecule agonists of the farnesoid-X-receptor (FXR) signaling pathway - cell viability counter screen (AID 743218); also: nearly all actives have a fitted effect of over 45% in size
Method in brief: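 Quantitative HTS counter screen measuring ATP-based viability via CellTiter-Glo luminescence in HEK 293T cells carrying a UAS-driven beta-lactamase reporter, after 16 h compound exposure at 37 C.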

[4] = qHTS assay to identify small molecule antagonists of the farnesoid-X-receptor (FXR) signaling pathway - cell viability counter screen (AID 743221; active = well fitted cell-killing curve with a large enough effect in the repeat runs, not every such curve was filed as active; also: nearly all actives have a fitted effect of over 50% in size; also: potency is read from the fitted curve at half-maximal effect)
Method in brief: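 Luminescence from CellTiter-Glo measures cytotoxicity in GeneBLAzer FXR-UAS-bla HEK 293T cells. Cells were exposed to compounds with 50 uM chenodeoxycholic acid (final) for 16 h at 37 C, in wells also used for the reporter readout.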

[5] = biological target: Vitamin D3 receptor (Homo sapiens) (UniProt P11473); test: qHTS assay to identify small molecule agonists of the vitamin D receptor (VDR) signaling pathway (AID 743222; calls by dose curve)
Vitamin D3 receptor (Homo sapiens), sequence (P11473 whole entry, looked up): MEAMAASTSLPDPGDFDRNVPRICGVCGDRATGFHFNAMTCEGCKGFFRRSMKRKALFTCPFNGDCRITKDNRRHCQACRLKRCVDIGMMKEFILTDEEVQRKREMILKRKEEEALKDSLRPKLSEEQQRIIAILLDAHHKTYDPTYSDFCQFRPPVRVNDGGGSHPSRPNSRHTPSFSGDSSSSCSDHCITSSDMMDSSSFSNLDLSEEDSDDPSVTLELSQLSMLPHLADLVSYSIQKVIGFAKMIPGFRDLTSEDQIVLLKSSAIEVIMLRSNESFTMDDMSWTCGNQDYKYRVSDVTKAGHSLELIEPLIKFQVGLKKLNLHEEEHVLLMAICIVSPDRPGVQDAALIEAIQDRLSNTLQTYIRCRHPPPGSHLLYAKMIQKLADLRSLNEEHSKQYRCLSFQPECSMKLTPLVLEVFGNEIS
Method in brief: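 Tox21 cell reporter format: VDR-bla line, 16 h compound exposure in 5% CO2 at 37C, then fluorescence intensity after 2 h with LiveBLAzer B/G FRET substrate.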

[6] = biological target: Peroxisome proliferator-activated receptor delta (Homo sapiens) (UniProt Q03181); test: qHTS assay to identify small molecule antagonists of the peroxisome proliferator-activated receptor delta (PPARd) signaling pathway (AID 743215; active = well fitted inhibition curve with a large enough effect in the signal ratio in the repeat runs, not every such curve was filed as active; the % refers to the signal ratio;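 also: cells stimulated with agonist L165041 at 300 nM final during compound exposure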; also: potency is read from the fitted curve at half-maximal effect)
Peroxisome proliferator-activated receptor delta (Homo sapiens), sequence (Q03181 whole entry, looked up): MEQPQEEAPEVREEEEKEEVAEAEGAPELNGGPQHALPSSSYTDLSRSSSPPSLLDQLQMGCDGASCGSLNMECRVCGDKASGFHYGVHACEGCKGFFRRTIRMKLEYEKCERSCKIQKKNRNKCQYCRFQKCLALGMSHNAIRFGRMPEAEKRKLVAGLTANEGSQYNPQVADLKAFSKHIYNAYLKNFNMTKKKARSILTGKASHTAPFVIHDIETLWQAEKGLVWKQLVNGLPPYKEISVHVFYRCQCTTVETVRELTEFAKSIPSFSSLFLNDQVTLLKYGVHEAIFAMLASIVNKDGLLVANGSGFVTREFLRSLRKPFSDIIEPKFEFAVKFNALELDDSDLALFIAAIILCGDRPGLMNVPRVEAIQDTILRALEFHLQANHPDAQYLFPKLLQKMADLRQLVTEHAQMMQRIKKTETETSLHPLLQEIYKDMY
Method in brief: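 Here, a reporter line (HEK293H, beta-lactamase under a UAS) measures PPARd signaling. Compounds are tested against agonist L165041 at 300 nM final concentration over 17 h at 37 C, with fluorescence read after substrate.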

[7] = biological target: Bile acid receptor (Homo sapiens) (UniProt Q96RI1); test: qHTS assay to identify small molecule agonists of the farnesoid-X-receptor (FXR) signaling pathway (AID 743220; active = well fitted activation curve with a large enough effect in the signal ratio in the repeat runs, not every such curve was filed as active; the % refers to the signal ratio)
Bile acid receptor (Homo sapiens), sequence (Q96RI1 whole entry, looked up): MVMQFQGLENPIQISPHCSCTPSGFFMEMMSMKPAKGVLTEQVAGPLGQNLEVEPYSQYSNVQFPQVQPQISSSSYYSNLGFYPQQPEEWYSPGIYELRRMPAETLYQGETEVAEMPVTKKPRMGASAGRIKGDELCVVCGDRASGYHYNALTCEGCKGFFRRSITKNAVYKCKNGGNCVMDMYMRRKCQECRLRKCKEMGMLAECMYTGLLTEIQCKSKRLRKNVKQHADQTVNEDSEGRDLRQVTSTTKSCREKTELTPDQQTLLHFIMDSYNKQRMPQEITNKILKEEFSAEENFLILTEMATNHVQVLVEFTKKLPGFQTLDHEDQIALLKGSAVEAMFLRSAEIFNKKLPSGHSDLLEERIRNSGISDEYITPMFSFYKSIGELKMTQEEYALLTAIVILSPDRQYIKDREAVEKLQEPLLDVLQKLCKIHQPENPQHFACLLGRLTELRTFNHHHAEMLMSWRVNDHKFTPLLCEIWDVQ
Method in brief: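 FXR-UAS-bla HEK 293T cells carrying a UAS-driven beta-lactamase reporter were plated for 5 h at 37C/5% CO2, then exposed to DMSO-dissolved Tox21 10K compounds for 16 h at 37C. A LiveBLAzer B/G FRET substrate was loaded for 2 h at room temperature before fluorescence reading.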

[8] = biological target: Peroxisome proliferator-activated receptor delta (Homo sapiens) (UniProt Q03181); test: qHTS assay to identify small molecule agonists of the peroxisome proliferator-activated receptor delta (PPARd) signaling pathway (AID 743212; calls by dose curve;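 also: HEK293H cells with PPARd UAS beta-lactamase reporter GeneBLAzer system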)
Method in brief: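 Beta-lactamase reporter readout: a ratiometric FRET signal from the LiveBLAzer substrate after 2 h at room temperature. Compound exposure at 37 °C in PPARδ-bla HEK293H cells driven by an upstream activator sequence.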

Structure (SMILES) | Potency [1] | Potency [2] | Potency [3] | Potency [4] | Potency [5] | Potency [6] | Potency [7] | outcome [8]
CCCSS/C(CCO)=C(\C)N(C=O)Cc1cnc(C)nc1N | inactive | inactive | inactive | inactive | inactive | – | – | –
O=C(Nc1ccc(Cl)cc1)Nc1ccc(Cl)c(C(F)(F)F)c1 | 13.3 µM (active) | – | – | 16.8 µM (active) | – | 26.6 µM (active) | inactive | –
Cc1ccc2ccc3cccc4ccc1c2c34 | – | inactive | inactive | inactive | – | inactive | inactive | inactive
